MEKK3 PB1 HTS: modulators (inhibitors or enhancers) of MEK5 binding to human MEKK3 PB1 domain; AID 1529; actives 1.4% (n = 290,000); Q99759; binding response (% of control), % at 10 µM; bead-based flow cytometry, Alexa488-MEK5 binding to MEKK3; actives lie on both sides; 0 = blocked by unlabeled MEK5, 100 = vehicle;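 active = binding response more than 3 SD above or below the average of its plate-row segment, actives on both sides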;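 note: Alexa488 bead fluorescence after subtracting the streptavidin-only scavenger bead signal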
Target sequence (Q99759 whole entry, looked up, the tested form may be a part): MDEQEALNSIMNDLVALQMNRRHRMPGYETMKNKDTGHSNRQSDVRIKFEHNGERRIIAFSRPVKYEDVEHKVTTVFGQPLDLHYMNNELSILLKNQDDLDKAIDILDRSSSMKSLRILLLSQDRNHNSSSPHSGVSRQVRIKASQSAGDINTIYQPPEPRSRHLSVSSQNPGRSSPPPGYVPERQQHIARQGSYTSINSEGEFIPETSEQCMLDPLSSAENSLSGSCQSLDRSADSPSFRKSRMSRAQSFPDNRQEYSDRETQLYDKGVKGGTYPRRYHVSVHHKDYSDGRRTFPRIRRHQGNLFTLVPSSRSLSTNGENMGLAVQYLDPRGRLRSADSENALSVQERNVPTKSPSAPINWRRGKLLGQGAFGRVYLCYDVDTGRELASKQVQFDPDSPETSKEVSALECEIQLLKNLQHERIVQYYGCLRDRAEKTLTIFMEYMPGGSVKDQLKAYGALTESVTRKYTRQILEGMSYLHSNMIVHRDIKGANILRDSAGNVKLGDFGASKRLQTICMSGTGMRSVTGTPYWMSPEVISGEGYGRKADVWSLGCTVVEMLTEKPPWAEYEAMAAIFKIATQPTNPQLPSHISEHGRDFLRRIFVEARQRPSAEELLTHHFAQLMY
SUMO Mot1 rescue: SUMOylation pathway inhibition by Mot1-301 growth rescue | S. cerevisiae Mot1-301 growth rescue, ATP luminescence, 38.5C; percent above DMSO median, 100 means doubled | growth rescue, % at 18.8 µM | actives 1% (n = 320,000) | AID 2716;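 active = every valid replicate shows activation above 250% relative to neutral control wells; inactive = the rest, any valid replicate at or below 250%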;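 note: OY570 slx delta 5 strain wells were the positive control but not used for scaling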
CHT block: inhibitors of human choline transporter CHT. Q9GZV3. CHT-expressing cells, membrane potential dye, choline response; active compounds read low. B-score at 10 µM. actives 0.86% (n = 310,000);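 active = B-score over 3 SD under the library average, and starting fluorescence ratio not unusually high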;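 note: choline stimulus applied at its EC90 after an EC20 pre-addition; B-score computed on integrated fluorescence ratio after choline addition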
CHT allo act: human CHT allosteric activation; Q9GZV3; CHT-expressing cells, membrane potential dye, choline EC20; active compounds read high; LV-AA mutant CHT in HEK293 cells; B-score at 10 µM; actives 0.49% (n = 310,000); AID 488977;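 active = initial fluorescence not abnormally high and integrated response B-score, plate-corrected, over 3 SD above library mean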
MEKK2 mut-MEK5: signal of MEK5 binding to mutant human MEKK2 PB1 domain; bead flow cytometry, Alexa488-MEK5 binding to MEKK2 mutant; percent response, % at 10 µM; actives 0.35% (n = 290,000); in the data active = percent response above about 24%, passing the limit was not always enough
MEKK2wt PB1 HTS: raises or lowers MEK5 binding to wildtype human MEKK2 PB1 domain; bead flow cytometry, Alexa488-MEK5 binding to MEKK2 WT; actives lie on both sides; binding response (% of control), % at 10 µM; actives 1.1% (n = 290,000); AID 1531; in the data active = binding response below about 67% or above about 130%
MEKK2wt confirm: raises or lowers MEK5 binding to wildtype human MEKK2, retest | shares compounds with MEKK3 PB1 HTS | AID 1892 | bead flow cytometry, Alexa488-MEK5 binding to MEKK2 WT; actives lie on both sides | binding response (% of control), % at 10 µM | actives 2.4% (n = 5,900); in the data active = binding response below about 16% or above about 210%; inactive = in between
MEKK2mut confirm: signal of MEK5 binding to mutant human MEKK2, retest | actives 2% (n = 5,900) | bead flow cytometry, Alexa488-MEK5 binding to MEKK2 mutant | AID 1893 | percent response, % at 10 µM | shares compounds with MEKK3 PB1 HTS; in the data active = percent response mostly above about 71%, no sharp cut-off; inactive = mostly below about 38%;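 note: higher means compound restores mutant binding toward wildtype level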
MEKK3 confirm: MEKK3-MEK5 PB1 inhibition, single concentration confirmation. shares compounds with MEKK3 PB1 HTS. bead flow cytometry, Alexa488-MEK5 binding to MEKK3; active compounds read low. binding response (% of control), % at 10 µM. actives 1.8% (n = 5,900);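 active = binding response below 72% of control, or above a set upper limit, though filed actives all read lower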;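 note: 100% = DMSO only wells and 0% = binding blocked by excess unlabeled MEK5; lower values mean stronger disruption of MEK5 binding to MEKK3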
Active calls of the source: *; i = inactive; . = not tested or not shown; [ ] = remark or other dose. Most compounds without a hit are left out; they make up all but 4.1% or so of the library.

SMILES	MEKK3 PB1 HTS	SUMO Mot1 rescue	CHT block	CHT allo act	MEKK2 mut-MEK5	MEKK2wt PB1 HTS	MEKK2wt confirm	MEKK2mut confirm	MEKK3 confirm
COc1cc(OC)c2c(-c3ccccc3)cc(=O)oc2c1C(CCN1CCN(c2ccccc2)CC1)c1ccc(N(C)C)cc1 (stereo not drawn)	99	-25	i	i	6	113	.	.	.
O=C(CN(c1ccccc1)S(=O)(=O)c1ccccc1)Nc1ccccc1C(=O)NCc1ccco1	97	3	i	i	-3	96	.	.	.
CCc1cccc2c(N=O)c(O)[nH]c12	136*	1	i	i	0	110	108	8	105
O=C(CNC(=O)c1ccc2c(c1)S(=O)(=O)N=C1CCCCCN12)Nc1ccc(F)c(F)c1	.	-9	i	i	.	.	.	.	.
Cc1ccc(S(=O)(=O)N2CCN(CC(=O)N/N=C/C=C/c3ccccc3)CC2)cc1	138*	-6	i	i	0	106	97	1	103
CCCc1ccc2oc(C(=O)N3CCNC(=O)C3CC(=O)OC)c(C)c2c1 (stereo not drawn)	105	6	i	i	6	108	.	.	.
CS(=O)(=O)Nc1ccc(C2=NN(C(=O)c3ccco3)C(c3ccc(F)cc3)C2)cc1 (stereo not drawn)	103	114	i	i	2	106	.	.	.
O=C(CN(Cc1ccccc1)S(=O)(=O)c1ccc(F)cc1)NCc1ccccn1	100	144	i	i	-2	100	.	.	.
O=C(COC(=O)c1ccccc1OC(F)F)Nc1ccc2[nH]c(=O)[nH]c2c1	.	7	i	i	.	.	.	.	.
COc1ccc(-n2nnnc2CNC(=O)c2ccc3c(c2)OCO3)cc1	.	49	i	i	.	.	.	.	.
O=C(NC1CC2CCCC(C1)N2Cc1ccco1)NC12CC3CC(CC(C3)C1)C2 (stereo not drawn)	132*	0	i	i	6	125	110	12	105
CCC(C(=O)Nc1nc(C)c(C(=O)OC)s1)c1ccccc1 (stereo not drawn)	103	230	i	i	1	99	.	.	.
Cc1nc(SCC(=O)NCC2CCCO2)c2c3c(sc2n1)CCCC3 (stereo not drawn)	99	9	i	i	0	97	.	.	.
CN1CCN(c2ccc(Cl)cc2NC(=O)CCN2C(=O)c3ccccc3C2=O)CC1	108	-7	i	i	0	171*	155	34	101
COc1ccccc1CCNC(=O)CC1C(=O)NCCN1CCCc1ccccc1 (stereo not drawn)	109	-3	i	i	26*	138*	113	6	101
Cc1ccc(Cn2cc(/C=N/Nc3ccc([N+](=O)[O-])cn3)c3ccccc32)cc1	98	25	i	i	15	53*[inhibitor]	100	-4	98
CC(C)COC(=O)c1ccc(N2C(=O)c3ccccc3C2=O)cc1	5.0*[inhibitor]	-8	i	i	-45	7.0*[inhibitor]	99	6	103
CC(C)(C)c1ccc(C(=O)OCC(=O)Nc2sc3c(c2C#N)CCC3)cc1	132*	-2	i	i	1	106	76	-19	74
COc1cc(C2c3[nH]c4ccccc4c3C[C@H]3C(=O)N(CCO)CC(=O)N23)cc(OC)c1OC (stereo partly drawn)	111	-8	i	i	9	109	.	.	.
COc1cc(/C=N/NS(=O)(=O)c2ccc(C(C)(C)C)cc2)cc([N+](=O)[O-])c1O	96	12	i	i	14	48*[inhibitor]	98	1	106
COC(=O)CN(C)C(=O)c1ccc(OC)c(OC2CCN(C(C)C)CC2)c1	108	-12	i	i	11	106	.	.	.
C/C(=N/NC(=O)Cc1c(C)[nH][nH]c1=O)c1ccc(O)cc1	145*	13	i	i	2	113	97	-5	100
O=C(C[n+]1ccccc1)Nc1ccc(Oc2ccccc2)cc1	98	-12	i	i	-12	94	.	.	.
CCOC(=O)Nc1ccc2c(c1)nc(CN1CCCCC1)n2C	104	-12	i	i	6	108	.	.	.
Cc1cccc(NC(=O)CN2CCN(CC(=O)Nc3cccc(C)c3)CC2)c1	82*[inhibitor]	-21	i	i	-10	91	109	1	105
SMILES	MEKK3 PB1 HTS	SUMO Mot1 rescue	CHT block	CHT allo act	MEKK2 mut-MEK5	MEKK2wt PB1 HTS	MEKK2wt confirm	MEKK2mut confirm	MEKK3 confirm
Cc1ccccc1C(=O)NNC(=O)CSc1nnc(C)n1-c1ccccc1	64*[inhibitor]	-7	i	i	-1	96	100	-12	97
COc1ccc(C2CC(c3cccs3)=NN2c2ccc(C=O)cc2)cc1 (stereo not drawn)	88	7	i	i	-4	63*[inhibitor]	82	-16	99
NC(=O)NC(=O)COC(=O)c1cccnc1Nc1ccccc1F	65*[inhibitor]	-8	i	i	-49	62*[inhibitor]	107	2	107
CCOCC(=O)N1CCN(c2ccccc2OC)CC1	103	4	i	i	53*	123	100	-5	100
O=C1CC(N2CCOCC2)C(=O)N1CCN1C(=O)CC(N2CCOCC2)C1=O (stereo not drawn)	2.0*[inhibitor]	-43	i	i	-16	2.0*[inhibitor]	98	-1	97
COc1ccc(CCNC(=O)CSc2nn(-c3ccccc3)c(=S)s2)cc1OC	148*	7	i	i	0	105	107	-3	106
COc1ccccc1C(=O)NCCCn1cc(Br)c(C)n1	122	13	i	i	14	138*	114	12	107
Cc1ccc(Nc2nc(NCC3CCCO3)nc(N)c2[N+](=O)[O-])cc1 (stereo not drawn)	104	2	i	i	12	105	.	.	.
C=CCN1/C(=C2/SC(=S)N(C)C2=O)Sc2ccccc21	98	-9	i	i	-1	98	.	.	.
O=C(NNC(=O)c1ccc(-n2cncn2)c([N+](=O)[O-])c1)c1cccc(Cl)c1	.	-2	i	i	.	.	.	.	.
CCOC(=O)C1=C(C)NC(C)=C(C(=O)OCC)C1C(=O)OCC(=O)N(C)C	92	-12	i	i	-17	91	.	.	.
COc1ccc(CC(=O)OCC(=O)Nc2cc(Cl)ccc2C)cc1	.	33	.	.	.	.	.	.	.
